# From the supplement of paper PMC7866885, “A novel bicyclic 2,4-diaminopyrimidine inhibitor of Streptococcus suis dihydrofolate reductase” (PeerJ, 2021)
# ± gives the standard deviation.
# System: Streptococcus suis P1/7
# Experiment: percent growth relative to DMSO control; higher = less growth inhibition
# Details: 10 µM; incubation time 18 h
# Protocol: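 CLSI broth microdilution: 5x10^4 CFU of Streptococcus suis (strain P1/7 or HE06) incubated with 10 µM Pathogen Box compound in cation-adjusted Mueller Hinton broth, 37 °C, 5% CO2, 18 h. Growth read as OD600 and expressed as percent of the DMSO-treated control (100%); mean ± SD of three independent experiments.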
row,SMILES,percent growth
1,O=C(NC1CC1)c1ccc(N2CCC(Cc3ccccc3)CC2)nc1,108 ± 16%
2,CN1CCC(c2cc(-c3ccncc3)c(-c3ccc(F)cc3)[nH]2)CC1,165 ± 140%
3,CCOc1ccc2cc(-c3nn(C(C)(C)C)c(N)c3C(N)=O)cnc2c1,83.1 ± 23%
4,O=C(Nc1nc(-c2ccccn2)cs1)c1cncn1-c1ccccc1,5.15 ± 6.6%
5,CC(C)(C)n1nc(Cc2ccc(F)c(Cl)c2)c2c(N)ncnc21,105 ± 51%
6,CNc1cc(C)nc(C2CN(C(=O)c3n[nH]c4ccccc34)CCO2)c1 (stereo not given),105 ± 50%
7,COC(=O)c1c(NC(=O)c2c(F)c(F)c(F)c(F)c2F)sc2c1CCCCC2,85.2 ± 3%
8,Cc1ccc(NC(=O)c2cc(S(=O)(=O)NC(C)(C)C)ccc2C)nc1,75.6 ± 20%
9,CC(C)(C)c1cc(C(=O)Nc2cccnc2)cc(C(=O)Nc2cccnc2)c1,143 ± 90%
10,CCCCc1ccc(NC(=O)Nc2ccc(O[C@H]3CCCC[C@@H]3N(C)c3ccccc3)c(F)c2)cc1,67.2 ± 2.9%
11,CS(=O)(=O)Cc1nc2ccccc2oc1=O,88.2 ± 53%
12,COCC(C)NC(=O)CSc1ncnc2sc(-c3ccccc3)cc12 (stereo not given),84.8 ± 13%
13,Cn1ncc2c(N3CCOCC3)nc(NCCc3c[nH]c4ccccc34)nc21,78.8 ± 17%
14,Clc1cccc(CO[C@H]2CCc3ccccc3[C@@H]2n2ccnn2)c1,95.9 ± 18%
15,CCCCOC(=O)Nc1cc2nc(C3CCCCC3)[nH]c2cc1N1CCCC1,62.9 ± 63%
16,Nc1nc2ccc(-c3cncc(Oc4ccc(F)cc4)c3)cc2[nH]1,111 ± 67%
17,CC(C)(C)c1ccc(N[C@@H]2CCCC[C@H]2NC(=O)c2ccco2)cc1,78.1 ± 19%
18,O=S(=O)(c1ccc(Cl)cc1)N1CCN(C(=S)NCc2ccco2)CC1,92.6 ± 17%
19,CCc1ccc(C(NCc2nc(N)nc(N(C)C)n2)C(C)C)cc1 (stereo not given),4.17 ± 0.94%
20,CC(C)NCC(=O)Nc1cccc(C(=O)Nc2cccc(C(F)(F)F)c2)c1,125 ± 65%

row,SMILES,percent growth
1,O=C(OCc1ccccc1)N1CCC(c2cc(-c3ccncc3)c(-c3ccc(F)cc3)[nH]2)CC1,92 ± 13%
2,FC(F)(F)c1cccc(-c2nc3c(NCc4ccncc4)nccc3[nH]2)c1,72.5 ± 22%
3,O=[N+]([O-])c1cn2c(n1)OC[C@@H](OCc1ccc(OC(F)(F)F)cc1)C2,90 ± 13%
4,Cc1ccc(NC(=O)CC2COc3ccccc3O2)cc1Cl (stereo not given),95.7 ± 33%
5,O=C(Nc1cccnc1)c1c(O)c2cccc3c2n(c1=O)CC3,89.7 ± 27%
6,Cc1nn(C)cc1C(C)Nc1nncc(-c2ccc(C(F)(F)F)cc2)n1 (stereo not given),103 ± 32%
7,CC(=O)NC[C@@H]1CN(c2ccc(N3CCOCC3)c(F)c2)C(=O)O1,3.05 ± 1.6%
8,NCC(c1cccs1)S(=O)(=O)c1ccccc1 (stereo not given),90.2 ± 41%
9,Cc1ccc(Oc2ccc(NC(=O)CNc3ccccc3N3CCCC3=O)cc2)cc1,104 ± 14%
10,O=C(NCc1nnc2n1CCCCC2)c1ccc(-c2ccc(F)cc2)o1,106 ± 42%
11,COc1cc(CN2CCC3(C=Cc4ccccc43)CC2)cc2c1OCO2,83.9 ± 5.5%
12,CN1CCN(S(=O)(=O)c2ccc(-c3ccc4c(Nc5ncc(Cl)cn5)ccnc4c3)cc2)CC1,103 ± 47%
13,Cc1nc(-c2ccccn2)nc(NCCc2ccc(S(C)(=O)=O)cc2)c1Cl,73.3 ± 11%
14,c1cc(C2=NCCN2)cc(-c2cc(-c3ccc(C4=NCCN4)cc3)no2)c1,88.8 ± 25%
15,Cc1cccc(NC(=O)c2cc(S(=O)(=O)N(C)c3ccc(F)cc3)ccc2Cl)n1,112 ± 33%
16,O=C(Nc1nnc(-c2ccc(Cl)cc2)o1)c1cccc(C(F)(F)F)c1,2.91 ± 3.9%
17,CCOc1ccc2cc(-c3nn(CC4CCN(C)CC4)c4ncnc(N)c34)ccc2c1,99.3 ± 11%
18,Cn1c(=O)c2c(S(C)(=O)=O)snc2n(C)c1=O,93 ± 120%
19,CCC(Sc1nc2ccccc2o1)C(=O)Nc1nnc(C)s1 (stereo not given),0.154 ± 0.27%
20,Nc1ncnc2c1ncn2C[C@@H](O)[C@@H](O)C(=O)O,87.3 ± 15%
